# Shown are actives, neighbours in structure and some others; about 1.5% of the full set was active somewhere.
# eLon inh: inhibitors of E. coli Lon protease; P0A9M0; purified E. coli Lon protease, fluorescence polarization; inhibition, % at 7.94 µM; 360,000 compounds, 0.42% hits; AID 602123; in the data active = inhibition above about 13%, passing the limit was not always enough;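 note: 0% = enzyme with probe and DMSO and 100% = no enzyme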
# GLD-1 TGE inh: GLD-1-TGE RNA interaction inhibition (C. elegans); 320,000 compounds, 0.44% hits; inhibition, % at 5.96 µM; purified GLD-1 + fluorescein TGE RNA, fluorescence polarization; Q17339;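 active = percent inhibition above a per-plate cutoff, the plate mean of test compounds plus 3 SD, cut at about 30% in these data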;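 note: 0% = DMSO wells with GLD-1 and probe and 100% = wells lacking GLD-1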
# MCL1-BIM inh: disrupts human MCL1 binding to BIM-BH3 peptide. AID 2057. inhibition, % at 10.9 µM. GST-MCL1 / FITC-Bim-BH3 fluorescence polarization. 320,000 compounds, 0.68% hits;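 active = inhibition above the mean inhibition of all tested compounds plus 3 SD, set per campaign, cut at about 40% in these data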;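 note: 0% = DMSO wells and 100% = unlabeled Bim-BH3 peptide control; higher means more loss of mP so more displacement of Bim peptide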
# Target sequence (Q07820 whole entry, looked up): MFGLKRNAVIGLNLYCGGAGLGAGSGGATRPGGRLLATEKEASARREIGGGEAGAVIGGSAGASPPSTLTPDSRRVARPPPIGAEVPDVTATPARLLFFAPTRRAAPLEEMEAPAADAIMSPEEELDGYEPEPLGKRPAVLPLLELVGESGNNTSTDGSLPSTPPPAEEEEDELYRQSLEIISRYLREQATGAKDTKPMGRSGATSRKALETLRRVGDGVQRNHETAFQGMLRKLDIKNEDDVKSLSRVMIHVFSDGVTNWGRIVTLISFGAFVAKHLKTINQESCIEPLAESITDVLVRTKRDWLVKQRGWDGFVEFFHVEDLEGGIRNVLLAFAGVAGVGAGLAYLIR
# BCLXL inh: inhibitors of human Bcl-xL; Q07817; GST-Bcl-xL / FITC-Bim BH3 peptide fluorescence polarization; inhibition, % at 10.9 µM; 320,000 compounds, 0.7% hits;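 active = inhibition above the mean of all tested compounds plus 3 SD, cutoff set per campaign, cut at about 30% in these data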;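 note: 0% = DMSO wells and 100% = unlabeled Bim-BH3 peptide competitor; inhibitors lower millipolarization by displacing the labeled peptide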
# Target sequence (Q07817 whole entry, looked up): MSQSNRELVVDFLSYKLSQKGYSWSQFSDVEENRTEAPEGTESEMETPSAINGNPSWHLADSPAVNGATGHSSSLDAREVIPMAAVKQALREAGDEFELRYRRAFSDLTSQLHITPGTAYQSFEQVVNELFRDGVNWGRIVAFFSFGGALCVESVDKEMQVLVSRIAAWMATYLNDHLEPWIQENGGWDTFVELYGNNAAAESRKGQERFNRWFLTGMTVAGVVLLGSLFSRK
# MEX-5 binding: C. elegans MEX-5 TCR-2 RNA binding activity. Q9XUB2. MEX-5/FITC-TCR2 RNA binding, fluorescence polarization; hits give low values. activity score (negative = inhibition of binding), % at 10 µM. 300,000 compounds, 0.38% hits;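 active = inhibition past about -25% in most replicates, and total fluorescence under double the plate's negative control median, limit read from the data; inconclusive = replicates evenly split on the limit, or fluorescence at least double controls; inactive = too little inhibition in most replicates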;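 note: 0% = DMSO and -100% = 5 µM competing unlabeled TCR2 RNA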
# EBV gp42 inh: blocks Epstein-Barr virus glycoprotein 42 binding; Q1HVG2; Fluorescence polarization binding assay, mP read-out; inhibition, % (tested at 21.74 µM); 220,000 compounds, 0.42% hits; in the data active = inhibition above about 50%
# BCLXL inh confirm: counter-screen for MCL1 inhibitors: confirmation of human Bcl-xL inhibitors; AID 2166; inhibition, % at 10.9 µM; shares compounds with MCL1-BIM inh; GST-Bcl-xL / FITC-Bim BH3 peptide FP binding; 1,700 compounds, 54% hits;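 active = inhibition above a cutoff equal to the mean inhibition of all tested compounds plus 3 SD, cut at about 30% in these data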;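 note: 0% = DMSO wells and 100% = unlabeled Bim BH3 control peptide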
# MCL1 BIM confirm: confirmation of human MCL1 and BIM-BH3 interaction inhibitors | shares compounds with MCL1-BIM inh | 1,700 compounds, 61% hits | inhibition, % at 10.9 µM | GST-MCL1 / FITC-Bim-BH3 fluorescence polarization | AID 2168;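 active = inhibition above the average of all tested compounds plus 3 SD, cut at about 40% in these data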;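 note: 0% = DMSO wells and 100% = unlabeled Bim-BH3 control peptide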
# * marks the source's active call; other numbers are inactive results; ? = inconclusive; · = not tested or not shown; + = active, no number.
SMILES,eLon inh,GLD-1 TGE inh,MCL1-BIM inh,BCLXL inh,MEX-5 binding,EBV gp42 inh,BCLXL inh confirm,MCL1 BIM confirm
COc1cc(Cl)ccc1OCc1cc(C(=O)N2CCCCCCC2)no1,3.6,-7.0,84.1*,2.7,·,·,5.4,8.1
CCN(CC)c1ncnc2c1cnn2Cc1ccc(C)cc1,4.8,-6.2,45.2*,2.9,-2.2,·,8.1,9.5
CCCCN1Cc2c(nc3cc(-c4ccco4)[nH]n3c2=O)C1=O,-4.6,-11.1,66.4*,28.6,-4.2,-1.6,36.7*,50.5*
O=C(NCc1cccnc1)c1csc([C@@H]2C[C@H](O)[C@@H](CO)O2)n1,-5.2,·,·,·,·,·,·,·
CCCN(CCC)Cc1cc(=O)oc2cc(OC)c(Cl)cc12,-7.9,·,·,·,·,·,·,·
O=C1c2cccc3c(N4CCCCC4)ccc(c23)C(=O)N1c1ccccn1,10.2,161.2*,171.9*,122.4*,-68.8*,129.5*,154.1*,179.1*
O=C1c2cccc3c([N+](=O)[O-])ccc(c23)C(=O)N1c1ccc(Cl)cn1,64.8*,102.5*,138.8*,120.3*,-14.8,80.3*,82.4*,105.1*
O=C(CCN1C(=O)/C(=C/c2ccco2)SC1=S)Nc1ccc(C(=O)O)c(O)c1,-27.0,-5.1,65.1*,25.0,-19.8,·,31.7*,54.4*
Cc1ccc(-c2ccc(/C=C(\C#N)C(N)=S)n2C)cc1,-23.2,-32.6,68.2*,67.4*,·,-3.4,9.2,3.7
O=C(CSc1cccc[n+]1[O-])Nc1ccc(Cl)cc1F,-12.8,8.2,·,·,·,·,·,·
CCOC(=O)C1(Cc2cccc(Cl)c2)CCCN(C(=O)c2c(CC)noc2C)C1 (stereo not given),0.0,4.2,42.1*,6.3,0.6,·,4.1,1.3
CN(C)C=Nc1c(Br)cc(Br)c2nonc12,-88.3,-6.7,69.0*,91.5*,?,0.7,90.2*,115.5*
Cc1ccc(S(=O)(=O)C(C)C(=O)c2ccc3c(c2)OCCO3)cc1 (stereo not given),1.9,2.1,4.6,4.3,0.4,-11.5,·,·
Cc1ccccc1-c1nc(CN2CCC(C(=O)O)CC2)c(C)o1,2.9,4.5,-1.0,1.8,1.6,-2.1,·,·
Cc1cccc(-n2c(O)c(C=Nc3ccc4c(c3)OCO4)c3ccccc3c2=O)n1,-1.4,-61.7,40.4*,26.2,-36.5*,-77.5,0.1,-16.1
O=C(CN1CCCCCC1)N/N=C/c1ccc(Cl)c(Cl)c1,-2.5,1.1,1.6,0.4,-0.9,10.2,·,·
O=C(NC1CCCC1)c1ccc2nc(-c3ccco3)c(-c3ccco3)nc2c1,7.2,9.2,64.0*,40.8*,·,21.4,40.1*,76.2*
COC(=O)c1ccc(NS(=O)(=O)c2c(C)[nH]c(C)c2C(=O)N2CCCC2)cc1,-14.1,2.4,2.5,2.1,-0.6,·,·,·
CCNc1nc(-c2cc(C)n(Cc3ccco3)c2C)cs1,-4.9,13.8,46.5*,41.3*,-0.5,-8.6,13.6,17.6
COc1ccc(C(=O)/C=C/Nc2cc(C)ccn2)cc1,0.6,-2.2,-2.5,0.2,4.2,-17.1,·,·
O=C(NCCc1ccccc1)c1ccc(Cl)c(S(=O)(=O)N2CCCC2)c1,-6.0,-1.3,-2.7,-0.1,-0.9,·,·,·
CC(C)n1c(SCC(=O)Nc2nncs2)nnc1-c1ccco1,·,3.7,40.6*,11.6,0.0,·,13.7,45.3*
CC1=C/C(=C/N(C)c2ccccc2)C(=O)S1,-5.3,11.4,40.9*,29.2,-9.3,6.3,26.7,25.7
CCOC(=O)c1cc2n(c1/N=C/N(C)C)-c1ccccc1C2=O,7.3,169.5*,+,191.5*,?,151.4*,185.5*,+
CC(C)=CCCC(C)CN1CCC(n2nccc2NC(=O)c2cccnc2)CC1 (stereo not given),-4.5,3.2,-7.5,-3.6,-0.9,·,·,·
SMILES,eLon inh,GLD-1 TGE inh,MCL1-BIM inh,BCLXL inh,MEX-5 binding,EBV gp42 inh,BCLXL inh confirm,MCL1 BIM confirm
CCOc1ccc(N(CC(=O)NCc2ccccc2Cl)S(=O)(=O)c2c(C)[nH]c(=O)[nH]c2=O)cc1,9.3,0.3,4.9,6.5,3.0,·,·,·
COc1ccccc1OCC(=O)OCC(=O)Nc1ncc(Cl)cc1Cl,9.2,1.2,12.3,14.9,2.3,-11.5,·,·
Cc1ccc(S(=O)(=O)NC(=O)C2(C)CCN2C(=O)C2CCCCC2)cc1 (stereo not given),-8.3,·,·,·,·,·,·,·
CC(=O)ON1C(C)(C)CC(OC(=O)c2ccccc2)CC1(C)C,-4.7,0.1,-2.6,0.5,-1.0,-11.7,·,·
CS(=O)(=O)Nc1ccc(-c2cccc3nccn23)cc1,-12.7,·,·,·,·,·,·,·
CC(C)CN(C(=O)CCCSc1nc2ccccc2[nH]1)c1c(N)n(Cc2ccccc2)c(=O)[nH]c1=O,17.9,22.2,-4.4,11.7,-11.1,·,·,·
Cc1c(-c2ccc(O)cc2)nc2nc(-c3ccccc3)c(-c3ccccc3)nn12,·,22.0,112.2*,118.2*,7.1,2.3,43.9*,54.0*
O=C1C2CC=C(Cl)CC2C(=O)N1CCCCCCN1C(=O)C2CC=C(Cl)CC2C1=O (stereo not given),31.8,14.9,40.2*,29.9,-28.4*,63.4*,32.7*,55.1*
O=C(CCN1C(=O)/C(=C\c2ccco2)SC1=S)Nc1ccc(C(=O)O)c(O)c1,-32.1,-0.3,64.1*,31.5*,?,·,13.7,22.9
Cc1cc2nnc(SC3CCCCN(C(=O)c4ccc(F)cc4)C3=O)n2c2ccccc12 (stereo not given),-0.4,-4.2,-12.2,-27.6,-0.4,-3.3,·,·
CCCc1nnc(NS(=O)(=O)c2ccccc2)s1,-3.1,6.1,13.6,5.8,-0.3,·,·,·
Clc1ccccc1CNc1ncnc2nc[nH]c12,-11.1,6.5,-1.1,-2.1,-0.1,0.1,·,·
CC1CCN(CCCNC(=O)c2cc3c(=O)n(C)c4ccccc4c3n2C)CC1,-2.0,-1.8,3.9,5.7,-0.4,2.9,·,·
COC(=O)c1ccc2ccn(CC(=O)NC3CCCCC3)c2c1,-5.5,23.8,48.9*,28.0,-1.0,-19.4,2.8,-3.5
COc1ccc(C(C)=O)cc1COc1ccc([N+](=O)[O-])c(C)c1,2.2,-3.4,-11.3,-0.8,0.0,-0.3,·,·
O=C(CNc1cccc2ccccc12)N/N=C/c1ccc(C(=O)O)cc1,-2.1,5.8,68.3*,6.7,-3.9,-2.8,13.0,52.1*
COc1cccc(C(c2c(C)[nH]n(-c3ccccc3)c2=O)c2c(C)[nH]n(-c3ccccc3)c2=O)c1OC,-0.6,1.3,16.6,8.8,0.2,2.9,·,·
CC1(c2ccc(Cl)cc2)NC(=O)N(CC(=O)NCc2cccs2)C1=O (stereo not given),-9.6,4.6,-15.4,2.8,-0.2,-28.5,·,·
Cc1cc2nc3s/c(=C/c4ccc(-c5ccccc5C(=O)O)o4)c(=O)n3c2cc1C,-25.6,-22.6,-32.8,-24.5,-6.2,·,·,·
Fc1ccc(-n2nnc(-c3ccccc3Br)n2)cc1,-2.5,3.9,+,9.6,1.6,·,5.9,8.1
COc1ccc(-c2cc(=O)c3c(O)cc(O)cc3o2)cc1,-4.0,3.1,4.4,0.3,·,·,·,·
